Measured values published in article PMC7862700, “An all-to-all approach to the identification of sequence-specific readers for epigenetic DNA modifications on cytosine”.

Legend:
Experiment in all cases: DAPPL (digital affinity profiling via proximity ligation, sequencing); 10 mM Tris-HCl pH 7.5, 50 mM NaCl, 1 mM DTT, 4% glycerol, room temperature, 30 min; GST-TFs on glutathione beads, 16-mer random dsDNA library, 0.1% formaldehyde crosslink after washing; high values mean tight binding
[1] = target: T1, FLI1 (Homo sapiens, UniProt Q01543 1-452); details: protein: recombinant; tags: N-terminal GST; dsDNA, one strand shown
T1 sequence: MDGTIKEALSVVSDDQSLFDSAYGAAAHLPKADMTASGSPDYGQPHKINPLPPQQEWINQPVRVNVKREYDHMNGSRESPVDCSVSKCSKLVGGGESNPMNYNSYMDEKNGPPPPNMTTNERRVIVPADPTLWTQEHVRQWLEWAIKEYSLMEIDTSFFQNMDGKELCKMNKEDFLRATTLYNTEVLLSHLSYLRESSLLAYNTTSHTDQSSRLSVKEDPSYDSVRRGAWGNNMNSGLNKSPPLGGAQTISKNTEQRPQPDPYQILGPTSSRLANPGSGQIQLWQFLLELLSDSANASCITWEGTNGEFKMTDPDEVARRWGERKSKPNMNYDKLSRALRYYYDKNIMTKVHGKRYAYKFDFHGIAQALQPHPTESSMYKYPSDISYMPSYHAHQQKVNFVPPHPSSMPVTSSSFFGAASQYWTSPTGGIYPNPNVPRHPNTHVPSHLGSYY
Method in brief: (§1)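 Sequencing on an Illumina NextSeq500 followed washing, crosslinking with 0.1% formaldehyde, proximity ligation (BsaI/T4 ligase, 1 h, 37 °C) and PCR amplification of pools that had been incubated for 30 min at room temperature with 200 nmole of a random double-stranded 16-mer DNA library in Tris/NaCl/DTT/glycerol buffer. Each pool held DNA-barcoded human transcription factors, expressed in yeast as GST fusions and captured on glutathione beads, plus a tag-only sample. Binding signal is a hexamer's read frequency for a factor divided by its frequency in the tag-only sample.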

[2] = target: T2, ELK1 (Homo sapiens, UniProt P19419 1-428); details: protein: recombinant; tags: N-terminal GST; dsDNA, one strand shown
T2 sequence: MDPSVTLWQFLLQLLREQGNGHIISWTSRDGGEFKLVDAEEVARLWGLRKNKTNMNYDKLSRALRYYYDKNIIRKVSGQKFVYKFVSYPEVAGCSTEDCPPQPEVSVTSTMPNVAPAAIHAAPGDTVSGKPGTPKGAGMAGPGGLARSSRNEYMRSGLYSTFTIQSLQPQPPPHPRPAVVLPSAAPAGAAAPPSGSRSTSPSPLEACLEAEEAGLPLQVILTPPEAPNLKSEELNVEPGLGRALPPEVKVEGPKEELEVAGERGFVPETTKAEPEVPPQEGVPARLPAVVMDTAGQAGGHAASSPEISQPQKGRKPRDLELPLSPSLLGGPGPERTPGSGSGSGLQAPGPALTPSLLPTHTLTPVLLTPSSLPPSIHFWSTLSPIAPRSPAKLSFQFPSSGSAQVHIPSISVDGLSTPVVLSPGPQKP
Method in brief: as §1

[3] = target: T3, GABPA (Homo sapiens, UniProt Q06546 1-454); details: protein: recombinant; tags: N-terminal GST; dsDNA, one strand shown
T3 sequence: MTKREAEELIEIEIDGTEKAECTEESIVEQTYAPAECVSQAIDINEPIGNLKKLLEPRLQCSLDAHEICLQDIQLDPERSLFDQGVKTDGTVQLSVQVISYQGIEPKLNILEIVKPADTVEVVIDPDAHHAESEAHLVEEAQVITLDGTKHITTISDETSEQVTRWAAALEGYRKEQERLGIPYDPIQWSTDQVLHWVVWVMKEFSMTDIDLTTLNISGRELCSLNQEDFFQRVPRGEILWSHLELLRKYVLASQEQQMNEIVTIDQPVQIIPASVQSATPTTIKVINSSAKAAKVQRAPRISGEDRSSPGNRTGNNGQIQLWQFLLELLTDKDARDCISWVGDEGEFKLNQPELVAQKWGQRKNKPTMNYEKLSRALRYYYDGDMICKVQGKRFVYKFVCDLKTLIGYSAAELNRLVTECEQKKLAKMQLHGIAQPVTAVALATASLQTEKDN
Method in brief: as §1

[4] = target: T4, ERG (Homo sapiens, UniProt P11308 1-479); details: protein: recombinant; tags: N-terminal GST; dsDNA, one strand shown
T4 sequence: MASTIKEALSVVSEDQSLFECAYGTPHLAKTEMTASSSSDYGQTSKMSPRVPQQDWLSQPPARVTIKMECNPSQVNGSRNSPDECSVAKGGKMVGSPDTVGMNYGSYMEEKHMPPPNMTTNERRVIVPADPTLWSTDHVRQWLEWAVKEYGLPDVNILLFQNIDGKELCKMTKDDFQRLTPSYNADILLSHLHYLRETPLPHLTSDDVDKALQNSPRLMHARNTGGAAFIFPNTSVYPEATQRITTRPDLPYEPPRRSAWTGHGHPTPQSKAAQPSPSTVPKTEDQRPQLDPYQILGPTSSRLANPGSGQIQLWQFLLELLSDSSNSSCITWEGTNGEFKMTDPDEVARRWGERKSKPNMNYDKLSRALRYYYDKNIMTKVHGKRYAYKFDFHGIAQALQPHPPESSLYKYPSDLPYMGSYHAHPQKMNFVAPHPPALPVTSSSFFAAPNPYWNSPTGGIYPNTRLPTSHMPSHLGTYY
Method in brief: as §1

[5] = target: ELF1 (Homo sapiens, UniProt P32519 1-619); details: protein: recombinant; tags: N-terminal GST; dsDNA, one strand shown
ELF1, sequence (P32519 whole entry): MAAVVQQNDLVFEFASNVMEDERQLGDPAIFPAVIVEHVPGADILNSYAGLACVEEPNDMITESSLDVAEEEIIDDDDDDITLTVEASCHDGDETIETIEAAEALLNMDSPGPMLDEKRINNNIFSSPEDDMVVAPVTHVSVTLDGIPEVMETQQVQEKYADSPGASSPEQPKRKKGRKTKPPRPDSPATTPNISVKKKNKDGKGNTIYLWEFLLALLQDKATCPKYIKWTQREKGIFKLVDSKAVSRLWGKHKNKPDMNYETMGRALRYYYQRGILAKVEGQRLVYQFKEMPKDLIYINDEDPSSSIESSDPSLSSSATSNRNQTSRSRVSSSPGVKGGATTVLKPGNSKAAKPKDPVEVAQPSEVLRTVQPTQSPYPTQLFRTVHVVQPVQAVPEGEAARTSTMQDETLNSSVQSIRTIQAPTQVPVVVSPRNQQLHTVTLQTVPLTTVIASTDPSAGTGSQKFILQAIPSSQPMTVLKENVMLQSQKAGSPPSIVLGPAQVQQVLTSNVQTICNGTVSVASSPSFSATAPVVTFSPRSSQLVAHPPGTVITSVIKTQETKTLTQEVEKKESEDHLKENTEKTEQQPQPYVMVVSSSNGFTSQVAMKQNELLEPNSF
Method in brief: as §1

[6] = target: T5, EHF (Homo sapiens, UniProt Q9NZC4 1-300); details: protein: recombinant; tags: N-terminal GST; dsDNA, one strand shown
T5 sequence: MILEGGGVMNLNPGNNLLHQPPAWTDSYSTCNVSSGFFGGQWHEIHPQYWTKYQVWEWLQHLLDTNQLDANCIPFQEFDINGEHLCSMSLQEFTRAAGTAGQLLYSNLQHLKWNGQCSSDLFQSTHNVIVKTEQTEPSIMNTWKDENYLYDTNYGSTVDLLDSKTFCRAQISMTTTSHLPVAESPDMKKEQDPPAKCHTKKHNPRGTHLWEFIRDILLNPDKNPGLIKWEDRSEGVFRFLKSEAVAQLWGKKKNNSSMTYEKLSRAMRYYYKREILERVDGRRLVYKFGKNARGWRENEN
Method in brief: as §1

[7] = target: SPI1 (Homo sapiens, UniProt P17947 1-270); details: protein: recombinant; tags: N-terminal GST; dsDNA, one strand shown
Method in brief: as §1

[8] = target: SPIB (Homo sapiens, UniProt Q01892 1-262); details: protein: recombinant; tags: N-terminal GST; dsDNA, one strand shown
SPIB, sequence (Q01892 whole entry): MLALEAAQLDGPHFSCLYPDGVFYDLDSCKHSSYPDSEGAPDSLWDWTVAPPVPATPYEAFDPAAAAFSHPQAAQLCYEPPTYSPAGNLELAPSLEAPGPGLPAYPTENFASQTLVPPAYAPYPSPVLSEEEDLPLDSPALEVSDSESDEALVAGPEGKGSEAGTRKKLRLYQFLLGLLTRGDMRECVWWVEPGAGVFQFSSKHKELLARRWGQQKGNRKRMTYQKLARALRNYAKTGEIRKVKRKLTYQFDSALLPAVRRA
Method in brief: as §1

[9] = target: T6, ELK3 (Homo sapiens, UniProt P41970 1-407); details: protein: recombinant; tags: N-terminal GST; dsDNA, one strand shown
T6 sequence: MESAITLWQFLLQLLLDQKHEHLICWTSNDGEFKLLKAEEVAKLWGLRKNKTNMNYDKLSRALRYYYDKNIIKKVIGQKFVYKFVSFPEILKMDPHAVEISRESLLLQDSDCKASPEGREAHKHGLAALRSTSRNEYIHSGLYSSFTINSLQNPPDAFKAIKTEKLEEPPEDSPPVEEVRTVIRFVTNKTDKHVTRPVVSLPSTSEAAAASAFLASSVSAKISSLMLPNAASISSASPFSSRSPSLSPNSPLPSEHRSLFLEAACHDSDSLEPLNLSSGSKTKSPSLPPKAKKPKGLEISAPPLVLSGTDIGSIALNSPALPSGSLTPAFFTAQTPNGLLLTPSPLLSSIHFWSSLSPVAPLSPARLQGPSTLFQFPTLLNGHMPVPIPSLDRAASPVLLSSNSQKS
Method in brief: as §1

[10] = target: T7, FEV (Homo sapiens, UniProt Q99581 1-238); details: protein: recombinant; tags: N-terminal GST; dsDNA, one strand shown
T7 sequence: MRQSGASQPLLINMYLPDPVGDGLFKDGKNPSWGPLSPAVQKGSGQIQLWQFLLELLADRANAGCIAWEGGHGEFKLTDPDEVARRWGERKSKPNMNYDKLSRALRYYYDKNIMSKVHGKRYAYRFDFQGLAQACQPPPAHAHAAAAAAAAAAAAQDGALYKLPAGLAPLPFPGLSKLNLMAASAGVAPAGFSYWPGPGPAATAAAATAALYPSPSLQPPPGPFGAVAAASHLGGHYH
Method in brief: as §1

[11] = target: ETV5 (Homo sapiens, UniProt P41161 1-510); details: protein: recombinant; tags: N-terminal GST; dsDNA, one strand shown
ETV5, sequence (P41161 whole entry): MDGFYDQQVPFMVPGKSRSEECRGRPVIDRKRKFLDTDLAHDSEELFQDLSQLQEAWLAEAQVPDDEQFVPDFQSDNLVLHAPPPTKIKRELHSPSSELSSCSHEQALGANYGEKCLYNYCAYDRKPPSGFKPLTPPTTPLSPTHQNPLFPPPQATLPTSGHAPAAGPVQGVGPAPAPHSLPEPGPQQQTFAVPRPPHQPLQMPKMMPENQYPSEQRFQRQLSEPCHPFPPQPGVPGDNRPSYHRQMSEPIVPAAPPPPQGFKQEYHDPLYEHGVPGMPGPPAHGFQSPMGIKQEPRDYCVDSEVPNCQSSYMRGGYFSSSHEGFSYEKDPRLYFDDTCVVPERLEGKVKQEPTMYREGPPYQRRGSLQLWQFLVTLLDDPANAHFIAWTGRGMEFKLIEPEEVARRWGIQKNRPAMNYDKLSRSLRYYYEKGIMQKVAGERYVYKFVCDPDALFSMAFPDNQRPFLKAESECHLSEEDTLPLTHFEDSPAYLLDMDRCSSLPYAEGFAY
Method in brief: as §1

[12] = target: HSF1 (Homo sapiens, UniProt Q00613 1-529); details: protein: recombinant; tags: N-terminal GST; chain copies: 3; dsDNA, one strand shown
HSF1, sequence (Q00613 whole entry): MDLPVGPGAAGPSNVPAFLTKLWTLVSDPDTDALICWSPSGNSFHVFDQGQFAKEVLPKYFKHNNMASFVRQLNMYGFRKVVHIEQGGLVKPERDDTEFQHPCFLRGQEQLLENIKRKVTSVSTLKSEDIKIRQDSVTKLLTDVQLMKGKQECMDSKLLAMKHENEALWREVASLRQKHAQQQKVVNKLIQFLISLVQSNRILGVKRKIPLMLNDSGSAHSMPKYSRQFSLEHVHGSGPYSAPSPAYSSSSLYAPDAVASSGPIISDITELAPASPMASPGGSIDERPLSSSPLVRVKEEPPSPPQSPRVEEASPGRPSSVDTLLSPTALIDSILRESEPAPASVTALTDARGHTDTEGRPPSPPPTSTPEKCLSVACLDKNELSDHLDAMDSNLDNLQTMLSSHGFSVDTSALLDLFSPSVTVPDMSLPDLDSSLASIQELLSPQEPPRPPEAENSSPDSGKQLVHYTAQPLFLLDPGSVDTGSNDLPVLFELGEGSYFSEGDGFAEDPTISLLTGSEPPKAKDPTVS
Method in brief: as §1

[13] = target: T8, SPIC (Homo sapiens, UniProt Q8N5J4 1-248); details: protein: recombinant; tags: N-terminal GST; dsDNA, one strand shown
T8 sequence: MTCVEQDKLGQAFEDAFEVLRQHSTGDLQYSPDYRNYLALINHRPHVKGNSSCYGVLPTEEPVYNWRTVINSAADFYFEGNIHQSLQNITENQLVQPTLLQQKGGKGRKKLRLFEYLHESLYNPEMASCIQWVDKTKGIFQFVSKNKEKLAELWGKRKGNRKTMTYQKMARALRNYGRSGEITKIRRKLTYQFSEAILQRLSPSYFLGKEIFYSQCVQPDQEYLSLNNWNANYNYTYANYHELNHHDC
Method in brief: as §1

[14] = target: ELF4 (Homo sapiens, UniProt Q99607 1-663); details: protein: recombinant; tags: N-terminal GST; dsDNA, one strand shown
ELF4, sequence (Q99607 whole entry): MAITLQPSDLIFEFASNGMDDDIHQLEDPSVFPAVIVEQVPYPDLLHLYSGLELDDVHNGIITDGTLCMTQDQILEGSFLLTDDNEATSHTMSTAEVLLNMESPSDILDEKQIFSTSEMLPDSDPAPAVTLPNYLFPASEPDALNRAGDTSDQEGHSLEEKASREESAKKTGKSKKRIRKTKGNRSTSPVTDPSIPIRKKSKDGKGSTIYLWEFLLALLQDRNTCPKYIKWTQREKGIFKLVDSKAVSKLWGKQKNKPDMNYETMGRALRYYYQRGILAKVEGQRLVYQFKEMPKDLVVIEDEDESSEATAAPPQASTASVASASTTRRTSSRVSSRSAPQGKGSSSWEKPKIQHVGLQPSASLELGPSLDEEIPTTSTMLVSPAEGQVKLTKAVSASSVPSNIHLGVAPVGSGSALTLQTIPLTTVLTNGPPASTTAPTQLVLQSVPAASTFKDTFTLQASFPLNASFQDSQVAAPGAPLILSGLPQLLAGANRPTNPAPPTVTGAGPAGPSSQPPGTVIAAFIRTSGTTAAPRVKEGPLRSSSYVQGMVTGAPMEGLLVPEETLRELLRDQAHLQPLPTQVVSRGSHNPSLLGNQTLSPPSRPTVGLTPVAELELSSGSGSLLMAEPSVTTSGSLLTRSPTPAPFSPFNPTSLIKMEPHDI
Method in brief: as §1

[15] = target: T9, ELK4 (Homo sapiens, UniProt P28324-2 1-405); details: protein: recombinant; tags: N-terminal GST; dsDNA, one strand shown
T9 sequence: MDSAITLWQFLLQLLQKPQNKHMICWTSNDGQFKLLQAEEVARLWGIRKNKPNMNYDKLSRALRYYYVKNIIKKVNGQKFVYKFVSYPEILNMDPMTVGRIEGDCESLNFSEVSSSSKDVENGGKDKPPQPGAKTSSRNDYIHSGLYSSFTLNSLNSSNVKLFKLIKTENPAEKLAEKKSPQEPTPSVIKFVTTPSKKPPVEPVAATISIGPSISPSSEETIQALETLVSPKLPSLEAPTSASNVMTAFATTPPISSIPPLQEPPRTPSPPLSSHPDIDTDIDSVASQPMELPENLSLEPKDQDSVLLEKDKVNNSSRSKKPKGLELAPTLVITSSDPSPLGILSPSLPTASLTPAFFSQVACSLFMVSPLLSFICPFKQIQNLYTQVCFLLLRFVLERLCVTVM
Method in brief: as §1

[16] = target: T10, ETV2 (Homo sapiens, UniProt O00321 1-342); details: protein: recombinant; tags: N-terminal GST; dsDNA, one strand shown
T10 sequence: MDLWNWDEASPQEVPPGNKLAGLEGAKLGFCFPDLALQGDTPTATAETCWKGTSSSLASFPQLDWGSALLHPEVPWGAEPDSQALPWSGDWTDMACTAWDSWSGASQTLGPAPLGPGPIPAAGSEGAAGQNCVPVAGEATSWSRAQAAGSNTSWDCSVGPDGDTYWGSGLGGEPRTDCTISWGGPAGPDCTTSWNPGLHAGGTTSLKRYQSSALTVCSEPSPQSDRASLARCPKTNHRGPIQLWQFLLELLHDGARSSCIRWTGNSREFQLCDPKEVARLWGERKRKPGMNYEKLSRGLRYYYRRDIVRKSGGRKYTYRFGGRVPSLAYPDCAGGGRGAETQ
Method in brief: as §1

[17] = target: T11, ELF3 (Homo sapiens, UniProt P78545 1-371); details: protein: recombinant; tags: N-terminal GST; dsDNA, one strand shown
T11 sequence: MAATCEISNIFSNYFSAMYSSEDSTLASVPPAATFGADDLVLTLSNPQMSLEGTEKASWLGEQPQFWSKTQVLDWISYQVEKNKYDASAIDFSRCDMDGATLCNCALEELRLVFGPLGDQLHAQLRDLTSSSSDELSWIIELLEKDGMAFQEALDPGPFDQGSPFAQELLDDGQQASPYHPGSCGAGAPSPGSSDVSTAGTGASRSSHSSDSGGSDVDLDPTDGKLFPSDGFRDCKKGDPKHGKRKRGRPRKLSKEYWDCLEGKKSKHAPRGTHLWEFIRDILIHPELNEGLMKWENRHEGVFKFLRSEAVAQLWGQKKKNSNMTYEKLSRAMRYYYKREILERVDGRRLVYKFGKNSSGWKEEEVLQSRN
Method in brief: as §1

[18] = target: CRX (Homo sapiens, UniProt O43186 1-299); details: protein: recombinant; tags: N-terminal GST; dsDNA, one strand shown
CRX, sequence (O43186 whole entry): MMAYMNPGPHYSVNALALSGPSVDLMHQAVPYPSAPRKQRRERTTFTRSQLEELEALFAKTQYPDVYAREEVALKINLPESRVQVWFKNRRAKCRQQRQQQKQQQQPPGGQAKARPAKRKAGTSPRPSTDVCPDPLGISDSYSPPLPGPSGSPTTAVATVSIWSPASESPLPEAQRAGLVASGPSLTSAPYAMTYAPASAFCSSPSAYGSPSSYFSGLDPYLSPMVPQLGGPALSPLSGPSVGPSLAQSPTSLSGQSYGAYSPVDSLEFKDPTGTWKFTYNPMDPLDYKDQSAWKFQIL
Method in brief: as §1

[19] = target: ETV1 (Homo sapiens, UniProt P50549 1-477); details: protein: recombinant; tags: N-terminal GST; dsDNA, one strand shown
ETV1, sequence (P50549 whole entry): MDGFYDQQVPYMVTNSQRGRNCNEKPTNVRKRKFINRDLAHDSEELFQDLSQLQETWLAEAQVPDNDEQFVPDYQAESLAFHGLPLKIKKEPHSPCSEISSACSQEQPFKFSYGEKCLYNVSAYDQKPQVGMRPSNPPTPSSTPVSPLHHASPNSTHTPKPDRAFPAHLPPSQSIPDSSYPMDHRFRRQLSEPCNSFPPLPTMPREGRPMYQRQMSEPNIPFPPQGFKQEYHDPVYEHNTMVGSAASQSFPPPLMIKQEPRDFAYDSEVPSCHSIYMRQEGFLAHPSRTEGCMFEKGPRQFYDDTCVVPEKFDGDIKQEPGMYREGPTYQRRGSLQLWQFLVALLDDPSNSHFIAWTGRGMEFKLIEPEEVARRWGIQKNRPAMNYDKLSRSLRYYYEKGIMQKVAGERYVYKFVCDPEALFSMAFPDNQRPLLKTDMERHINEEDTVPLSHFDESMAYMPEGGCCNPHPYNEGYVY
Method in brief: as §1

## CGCTTT
[1]
  binding signal: 1.31 fold enrichment (6-mer frequency, TF over GST control)
[2]
  binding signal: 1.1 fold enrichment (6-mer frequency, TF over GST control)
[3]
  binding signal: 1.32 fold enrichment (6-mer frequency, TF over GST control)
[4]
  binding signal: 1.15 fold enrichment (6-mer frequency, TF over GST control)
[5]
  binding signal: 1.18 fold enrichment (6-mer frequency, TF over GST control)
[6]
  binding signal: 1.19 fold enrichment (6-mer frequency, TF over GST control)
[7]
  binding signal: 1.59 fold enrichment (6-mer frequency, TF over GST control)
[8]
  binding signal: 1.4 fold enrichment (6-mer frequency, TF over GST control)
[9]
  binding signal: 1.31 fold enrichment (6-mer frequency, TF over GST control)
[10]
  binding signal: 1.18 fold enrichment (6-mer frequency, TF over GST control)
[11]
  binding signal: 1.21 fold enrichment (6-mer frequency, TF over GST control)
[12]
  binding signal: 1.11 fold enrichment (6-mer frequency, TF over GST control)
[13]
  binding signal: 1.17 fold enrichment (6-mer frequency, TF over GST control)
[14]
  binding signal: 1.31 fold enrichment (6-mer frequency, TF over GST control)
[15]
  binding signal: 1.17 fold enrichment (6-mer frequency, TF over GST control)
[16]
  binding signal: 1.09 fold enrichment (6-mer frequency, TF over GST control)
[17]
  binding signal: 1.22 fold enrichment (6-mer frequency, TF over GST control)
[18]
  binding signal: 1.37 fold enrichment (6-mer frequency, TF over GST control)
[19]
  binding signal: 1.4 fold enrichment (6-mer frequency, TF over GST control)
